Several values for one entry are separate records, joined by “and”; a condition that tells them apart may be missing. Identical values can stand only once. Records with an inconclusive call do not appear. Where a call stands in place of a potency, no number is given. Where a structure was tested more than once in an assay, its records may differ in their call. Activity calls are given as the source filed them. Calls come from the whole dose curve; as a rule, active = well fitted curve in the direction sought with a large enough effect; inconclusive = small, poorly fitted or top-dose-only effect, or another doubt; inactive = no such curve, though single readings can be large; an effect the other way counts as inactive or inconclusive. Non-standard residues stand in square brackets, D forms with d. Residues, ends and D or L forms follow the SMILES beside them. Peptide text beside a SMILES is read from it. *: point of attachment. Sta = CC(C)C[C@H](N)[C@@H](O)CC(=O)O; Isovaleryl = CC(C)CC(=O)*

This is an account of results in PubChem BioAssay (NCATS).
Potency is the fitted concentration of half-maximal effect.

A short description of the first assay: NS1 protein of Zika virus - qHTS assay to identify small molecule inhibitors in human HEK 293 cells (AID 1347053). Note: nearly all actives have a fitted effect of over 55% in size. The settings on record: HEK293 ZIKV MR766 infection, NS1 TR-FRET, 24 h; series mostly up to 46.1 µM. Put shortly: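 Inhibition of NS1 expression was scored in HEK 293 cells given compound 1 h ahead of MR766 virus (MOI = 0.5). Following 24 h at 37 C, two anti-NS1 antibodies generated a TR-FRET signal, scaled between uninfected and infected controls.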
On the technique in general: qHTS replaces the single test concentration by a dilution series.
As to `CC1Cc2ccccc2N1NC(=O)c1ccc(Cl)c(S(N)(=O)=O)c1` (stereo not drawn), the Potency result is “inactive”.

Consider `CC1=C(C)C(=O)C(C(CCCCCC(=O)O)c2ccccc2)=C(C)C1=O` (stereo not drawn), for which the Potency entry is “inactive”.

With `Cc1nc(-c2ccc(OCC(C)C)c(C#N)c2)sc1C(=O)O`, the Potency result was “inactive”.

As for `CCOC(=O)C1=C[C@@H](OC(CC)CC)[C@H](NC(C)=O)[C@@H](N)C1`, the Potency result was “inactive”.

As for `COC1=C(OC)C(=O)C(CCCCCCCCCCO)=C(C)C1=O`, the Potency entry was “inactive”.

As to `C=CCc1cc(OC)c(O)c(C(=O)NCCO)c1`, the Potency entry was “inactive”.

For `CN(C)c1ccc(O)c2c1C[C@H]1C[C@H]3[C@H](N(C)C)C(=O)C(C(N)=O)=C(O)[C@@]3(O)C(=O)C1=C2O`, the Potency result was “inactive”.

Regarding `Cc1nc2n(c(=O)c1CCN1CCC(c3noc4cc(F)ccc34)CC1)CCCC2`, the Potency entry was “inactive”.

With `CC(C)CC(=O)N[C@H](C(=O)N[C@H](C(=O)N[C@@H](CC(C)C)[C@@H](O)CC(=O)N[C@@H](C)C(=O)N[C@@H](CC(C)C)[C@@H](O)CC(=O)O)C(C)C)C(C)C` (Isovaleryl-VV[Sta]A[Sta]-OH), the Potency result is “inactive”.

`CN1C(C(=O)Nc2ccccn2)=C(O)c2sccc2S1(=O)=O`: the Potency entry was “inactive”.

Regarding `Nc1cc(C(Cl)=C(Cl)Cl)c(S(N)(=O)=O)cc1S(N)(=O)=O`, the Potency entry is “inactive”.

For `Cc1cc2cc3c(C)cc(=O)oc3c(C)c2o1`, the Potency entry is “inactive”.

With `O=C(NCCO[N+](=O)[O-])c1cccnc1`, the Potency result was “inactive”.

For the molecule `CCOC(=O)c1c(C)n(C)c2ccc(O)cc12`, the Potency entry is “inactive”.

As to `Cn1c(NCCN(CCO)CCCc2ccc([N+](=O)[O-])cc2)cc(=O)n(C)c1=O`, the Potency entry is “inactive”.

For the molecule `CN(c1nccc(=O)[nH]1)C1CCN(c2nc3ccccc3n2Cc2ccc(F)cc2)CC1`, the Potency result was “inactive”.

For the molecule `CN(C)CCc1c[nH]c2ccc(Cn3cncn3)cc12`, the Potency entry is “inactive”.

On to `Cc1cc(C2CCCCC2)n(O)c(=O)c1`, for which the Potency entry was “inactive and 6.62 µM (active)”.

Regarding `CCCc1cc(=O)[nH]c(=S)[nH]1`, the Potency result is “inactive”.

Consider `CN(C)C(=O)COC(=O)Cc1ccc(OC(=O)c2ccc(N=C(N)N)cc2)cc1`, for which the Potency result is “inactive”.

As for `O=C(O)c1cn(-c2ccc(F)cc2)c2cc(N3CCNCC3)c(F)cc2c1=O`, the Potency result is “inactive”.

With `COc1ccc(C2(C#N)CCC(C(=O)O)CC2)cc1OC1CCCC1` (stereo not drawn), the Potency entry is “inactive”.

Regarding `COC(=O)[C@H](Cc1ccccc1)NC(=O)[C@@H](N)CC(=O)O` (H-Asp-Phe-OMe), the Potency result is “inactive”.

`Cc1cc2c(s1)Nc1ccccc1N=C2N1CCN(C)CC1`: the Potency result is “inactive”.

For `Nc1ccc(S(N)(=O)=O)cc1`, the Potency result is “inactive”.

As for `CC(S)C(=O)NCC(=O)O` (stereo not drawn), the Potency result was “inactive”.

`C[C@H](Cn1cnc2c(N)ncnc21)OCP(=O)(O)O`: the Potency entry is “inactive”.

With `N=C(N=C(N)N)N1CCOCC1`, the Potency entry is “inactive”.

As for `Cc1nc(Nc2ncc(C(=O)Nc3c(C)cccc3Cl)s2)cc(N2CCN(CCO)CC2)n1`, the Potency entry was “inactive”.

For the molecule `Cc1c(C(=O)NN2CCCCC2)nn(-c2ccc(Cl)cc2Cl)c1-c1ccc(Cl)cc1`, the Potency was 18.7 µM (active).

As for `CC(C)(S)[C@@H](N)C(=O)O`, the Potency result was “inactive”.

For the molecule `CC(C)[C@H](N)C(=O)OCCOCn1cnc2c(=O)[nH]c(N)nc21`, the Potency result is “inactive”.

For `Cc1ccc(C)c(OCCCC(C)(C)C(=O)O)c1`, the Potency entry is “inactive”.

Consider `CCCS(=O)c1ccc2nc(NC(=O)OC)[nH]c2c1` (stereo not drawn), for which the Potency entry was “inactive”.

With `CCC(C)(Oc1ccc(C2(c3ccc(OC(C)(CC)C(=O)O)cc3)CCCCC2)cc1)C(=O)O` (stereo not drawn), the Potency entry is “inactive”.

For `O=C(OC1C[C@H]2CC[C@@H](C1)[N+]21CCCC1)C(O)(c1ccccc1)c1ccccc1` (stereo partly drawn), the Potency result was “inactive”.

Consider `Clc1ccc(C(Cn2ccnc2)OCc2ccsc2Cl)c(Cl)c1` (stereo not drawn), for which the Potency result is “inactive”.

As for `CC1(C)CCC(C)(C)c2cc(NC(=O)c3ccc(C(=O)O)cc3)ccc21`, the Potency entry is “inactive”.

On to `CCCCCCCCOc1ccccc1C(=O)Nc1ccc(C(=O)OCC[N+](C)(CC)CC)cc1`, for which the Potency result is “inactive”.

The next assay can be described thus: qHTS of pediatric cancer cell lines to identify multiple opportunities for drug repurposing: Primary screen for TC32 cells (AID 1347089). Note: nearly all actives have a fitted effect of over 60% in size. The settings on record: TC32 Ewing sarcoma viability, CellTiter-Glo luminescence, 48 h; series mostly up to 45.8 µM. Put shortly:
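A viability screen of TC32 cells was run over 48 h, with primary MIPE doses spanning 0.78 nM–46 µM and NPC doses 0.59 nM–46 µM. ATP luminescence (CellTiter-Glo) served as the read-out.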
On to `CC1Cc2ccccc2N1NC(=O)c1ccc(Cl)c(S(N)(=O)=O)c1` (stereo not drawn), for which the Potency result is “inactive”.

Turning to `CC1=C(C)C(=O)C(C(CCCCCC(=O)O)c2ccccc2)=C(C)C1=O` (stereo not drawn), the Potency entry is “inactive”.

Regarding `Cc1nc(-c2ccc(OCC(C)C)c(C#N)c2)sc1C(=O)O`, the Potency entry is “inactive”.

For the molecule `CCOC(=O)C1=C[C@@H](OC(CC)CC)[C@H](NC(C)=O)[C@@H](N)C1`, the Potency result was “inactive”.

Consider `COC1=C(OC)C(=O)C(CCCCCCCCCCO)=C(C)C1=O`, for which the Potency entry is “inactive”.

Turning to `C=CCc1cc(OC)c(O)c(C(=O)NCCO)c1`, the Potency result is “inactive”.

On to `CN(C)c1ccc(O)c2c1C[C@H]1C[C@H]3[C@H](N(C)C)C(=O)C(C(N)=O)=C(O)[C@@]3(O)C(=O)C1=C2O`, for which the Potency result was “inactive”.

`Cc1nc2n(c(=O)c1CCN1CCC(c3noc4cc(F)ccc34)CC1)CCCC2`: the Potency entry is “inactive”.

For `CC(C)CC(=O)N[C@H](C(=O)N[C@H](C(=O)N[C@@H](CC(C)C)[C@@H](O)CC(=O)N[C@@H](C)C(=O)N[C@@H](CC(C)C)[C@@H](O)CC(=O)O)C(C)C)C(C)C` (Isovaleryl-VV[Sta]A[Sta]-OH), the Potency entry is “inactive”.

On to `CN1C(C(=O)Nc2ccccn2)=C(O)c2sccc2S1(=O)=O`, for which the Potency result is “inactive”.

As for `Nc1cc(C(Cl)=C(Cl)Cl)c(S(N)(=O)=O)cc1S(N)(=O)=O`, the Potency entry was “inactive”.

On to `Cc1cc2cc3c(C)cc(=O)oc3c(C)c2o1`, for which the Potency entry was “inactive”.

`O=C(NCCO[N+](=O)[O-])c1cccnc1`: the Potency entry is “inactive”.

Consider `CCOC(=O)c1c(C)n(C)c2ccc(O)cc12`, for which the Potency result was “inactive”.

Regarding `Cn1c(NCCN(CCO)CCCc2ccc([N+](=O)[O-])cc2)cc(=O)n(C)c1=O`, the Potency entry was “inactive”.

In the case of `CN(c1nccc(=O)[nH]1)C1CCN(c2nc3ccccc3n2Cc2ccc(F)cc2)CC1`, the Potency result was “inactive”.

As to `CN(C)CCc1c[nH]c2ccc(Cn3cncn3)cc12`, the Potency entry was “inactive”.

On to `Cc1cc(C2CCCCC2)n(O)c(=O)c1`, for which the Potency is 7.45 µM (active).

Consider `CCCc1cc(=O)[nH]c(=S)[nH]1`, for which the Potency entry was “inactive”.

Take `CN(C)C(=O)COC(=O)Cc1ccc(OC(=O)c2ccc(N=C(N)N)cc2)cc1`: the Potency result is “inactive”.

`O=C(O)c1cn(-c2ccc(F)cc2)c2cc(N3CCNCC3)c(F)cc2c1=O`: the Potency result was “inactive”.

Take `COc1ccc(C2(C#N)CCC(C(=O)O)CC2)cc1OC1CCCC1` (stereo not drawn): the Potency entry was “inactive”.

Turning to `COC(=O)[C@H](Cc1ccccc1)NC(=O)[C@@H](N)CC(=O)O` (H-Asp-Phe-OMe), the Potency result was “inactive”.

Turning to `Cc1cc2c(s1)Nc1ccccc1N=C2N1CCN(C)CC1`, the Potency result is “inactive”.

For `Nc1ccc(S(N)(=O)=O)cc1`, the Potency entry is “inactive”.

With `CC(S)C(=O)NCC(=O)O` (stereo not drawn), the Potency entry was “inactive”.

For the molecule `C[C@H](Cn1cnc2c(N)ncnc21)OCP(=O)(O)O`, the Potency result was “inactive”.

`N=C(N=C(N)N)N1CCOCC1`: the Potency entry is “inactive”.

For `Cc1nc(Nc2ncc(C(=O)Nc3c(C)cccc3Cl)s2)cc(N2CCN(CCO)CC2)n1`, the Potency entry is “inactive”.

On to `Cc1c(C(=O)NN2CCCCC2)nn(-c2ccc(Cl)cc2Cl)c1-c1ccc(Cl)cc1`, for which the Potency entry was “inactive”.

As to `CC(C)(S)[C@@H](N)C(=O)O`, the Potency result was “inactive”.

In the case of `CC(C)[C@H](N)C(=O)OCCOCn1cnc2c(=O)[nH]c(N)nc21`, the Potency result was “inactive”.

For the molecule `Cc1ccc(C)c(OCCCC(C)(C)C(=O)O)c1`, the Potency entry was “inactive”.

Regarding `CCCS(=O)c1ccc2nc(NC(=O)OC)[nH]c2c1` (stereo not drawn), the Potency entry was “inactive”.

For the molecule `CCC(C)(Oc1ccc(C2(c3ccc(OC(C)(CC)C(=O)O)cc3)CCCCC2)cc1)C(=O)O` (stereo not drawn), the Potency result was “inactive”.

Consider `O=C(OC1C[C@H]2CC[C@@H](C1)[N+]21CCCC1)C(O)(c1ccccc1)c1ccccc1` (stereo partly drawn), for which the Potency result was “inactive”.

For the molecule `Clc1ccc(C(Cn2ccnc2)OCc2ccsc2Cl)c(Cl)c1` (stereo not drawn), the Potency entry is “inactive”.

Consider `CC1(C)CCC(C)(C)c2cc(NC(=O)c3ccc(C(=O)O)cc3)ccc21`, for which the Potency entry is “inactive”.

With `CCCCCCCCOc1ccccc1C(=O)Nc1ccc(C(=O)OCC[N+](C)(CC)CC)cc1`, the Potency entry is “inactive”.
